What all share (test): protein-binding microarray (PBM); PBM: ~300 nM protein, 6 mM HEPES pH 7.8, 80 mM KCl, 0.5 mM EDTA, 0.5 mM EGTA, 6% glycerol, 35 ng/ul poly-dIdC, 1% milk, 1 h, room temperature; Ap Aiptasia and Nv Nematostella (sea anemones) / Co Capsaspora / Aq Amphimedon (sponge) / Dm Drosophila / Hu human; RHD is the Rel homology domain; high values mean tight binding
Settings in all cases: dsDNA, one strand shown

In one experiment the target is T1, GST-Ap-NF-kB RHD (Exaiptasia pallida (Aiptasia), UniProt A0A913YAJ5 2-422).
T1 sequence: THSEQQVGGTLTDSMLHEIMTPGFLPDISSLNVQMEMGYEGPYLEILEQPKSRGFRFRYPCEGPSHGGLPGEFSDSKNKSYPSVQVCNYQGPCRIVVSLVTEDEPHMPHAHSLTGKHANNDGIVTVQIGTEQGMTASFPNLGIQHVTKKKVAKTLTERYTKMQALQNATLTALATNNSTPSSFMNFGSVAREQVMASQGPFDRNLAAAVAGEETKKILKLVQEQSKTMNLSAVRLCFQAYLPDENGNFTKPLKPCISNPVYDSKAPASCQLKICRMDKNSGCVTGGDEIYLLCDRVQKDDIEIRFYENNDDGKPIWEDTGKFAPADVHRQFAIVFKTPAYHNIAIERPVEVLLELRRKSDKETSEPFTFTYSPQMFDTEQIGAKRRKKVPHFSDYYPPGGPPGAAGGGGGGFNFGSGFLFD

Experiment [1] deals with T2, GST-Nv-NF-kB (Cys allele) (Nematostella vectensis, UniProt E5G601 2-411).
T2 sequence: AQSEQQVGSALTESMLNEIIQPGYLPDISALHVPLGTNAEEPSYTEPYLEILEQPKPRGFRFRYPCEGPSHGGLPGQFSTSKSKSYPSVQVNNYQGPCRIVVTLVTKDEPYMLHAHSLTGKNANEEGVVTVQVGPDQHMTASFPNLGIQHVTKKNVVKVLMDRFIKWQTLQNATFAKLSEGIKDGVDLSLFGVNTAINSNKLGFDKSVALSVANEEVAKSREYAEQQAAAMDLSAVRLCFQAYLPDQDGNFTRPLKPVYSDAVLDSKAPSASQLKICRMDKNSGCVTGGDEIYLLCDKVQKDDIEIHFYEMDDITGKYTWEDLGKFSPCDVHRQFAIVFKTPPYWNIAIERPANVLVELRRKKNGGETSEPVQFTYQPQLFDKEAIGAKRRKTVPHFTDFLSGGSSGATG

The next experiment deals with T3, GST-Co-NF-kB (Capsaspora owczarzaki, UniProt F1ARL5 200-546).
T3 sequence: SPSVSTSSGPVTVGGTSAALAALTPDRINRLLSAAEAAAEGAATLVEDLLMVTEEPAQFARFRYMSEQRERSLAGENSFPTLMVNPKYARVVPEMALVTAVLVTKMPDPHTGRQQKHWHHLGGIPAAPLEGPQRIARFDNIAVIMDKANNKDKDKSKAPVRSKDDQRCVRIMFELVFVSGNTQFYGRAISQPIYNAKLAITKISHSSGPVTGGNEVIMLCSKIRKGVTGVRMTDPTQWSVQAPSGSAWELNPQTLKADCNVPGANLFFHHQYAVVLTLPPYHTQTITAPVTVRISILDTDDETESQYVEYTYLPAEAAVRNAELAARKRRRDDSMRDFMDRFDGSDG

The target in a further experiment is T4, GST-Dm-Relish (Drosophila melanogaster, UniProt Q94527 99-473).
T4 sequence: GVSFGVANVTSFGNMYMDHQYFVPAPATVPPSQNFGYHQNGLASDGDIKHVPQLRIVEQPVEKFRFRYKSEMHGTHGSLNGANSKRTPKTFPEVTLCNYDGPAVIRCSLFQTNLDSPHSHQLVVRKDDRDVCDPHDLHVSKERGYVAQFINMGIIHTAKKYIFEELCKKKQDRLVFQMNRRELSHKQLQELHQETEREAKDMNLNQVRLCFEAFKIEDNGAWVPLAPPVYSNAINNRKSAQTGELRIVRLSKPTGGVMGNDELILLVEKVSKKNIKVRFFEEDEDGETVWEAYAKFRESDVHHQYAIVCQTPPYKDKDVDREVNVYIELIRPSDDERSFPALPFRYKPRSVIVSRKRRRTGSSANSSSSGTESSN

Another experiment has as its target T5, GST-Aq-NF-kB (Amphimedon queenslandica, UniProt A9Y5G7 2-389).
T5 sequence: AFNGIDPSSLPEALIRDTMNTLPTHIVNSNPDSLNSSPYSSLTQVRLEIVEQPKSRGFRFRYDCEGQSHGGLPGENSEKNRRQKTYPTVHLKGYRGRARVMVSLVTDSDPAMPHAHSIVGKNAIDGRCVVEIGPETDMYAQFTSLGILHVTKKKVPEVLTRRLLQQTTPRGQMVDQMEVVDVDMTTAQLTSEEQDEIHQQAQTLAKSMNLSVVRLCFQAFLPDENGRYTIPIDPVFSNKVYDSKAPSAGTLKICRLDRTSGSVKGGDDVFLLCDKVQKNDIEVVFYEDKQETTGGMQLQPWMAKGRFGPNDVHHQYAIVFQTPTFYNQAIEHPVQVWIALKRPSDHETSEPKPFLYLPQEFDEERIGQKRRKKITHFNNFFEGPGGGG

The target in the next experiment is GST-Hu-p50 (Homo sapiens, UniProt P19838 7-356).
Chain of GST-Hu-p50 (P19838 7-356): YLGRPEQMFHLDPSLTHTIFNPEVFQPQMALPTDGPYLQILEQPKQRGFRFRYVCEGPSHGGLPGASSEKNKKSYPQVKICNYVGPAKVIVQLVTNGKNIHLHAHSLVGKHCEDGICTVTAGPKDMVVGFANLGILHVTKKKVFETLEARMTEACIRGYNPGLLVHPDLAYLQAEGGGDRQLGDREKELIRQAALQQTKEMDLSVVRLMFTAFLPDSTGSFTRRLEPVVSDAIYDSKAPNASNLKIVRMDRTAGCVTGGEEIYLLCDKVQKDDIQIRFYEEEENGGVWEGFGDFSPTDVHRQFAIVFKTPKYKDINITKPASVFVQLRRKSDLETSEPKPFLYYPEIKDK

On to “CCGATTAACATCAAAAAACCCCGTGATGTTAATCGGGTCTTGATTCGCTTGACGCTGCTG”, for which the binding signal with GST-Ap-NF-kB RHD worked out at 7.4 z-score; in experiment [1], 7.45 z-score; with GST-Co-NF-kB, 3.92 z-score; with GST-Dm-Relish it was 8.97 z-score; with GST-Aq-NF-kB it was 7.03 z-score; with GST-Hu-p50 it was 6.45 z-score.
In the case of “CCGATTAACATCAAAAAAACCCTTGATGTTAATCGGGTCTTGATTCGCTTGACGCTGCTG”, the binding signal in the experiment with GST-Ap-NF-kB RHD was 4.62 z-score; in experiment [1] it was 5.48 z-score; with GST-Co-NF-kB it was 1.11 z-score; with GST-Dm-Relish, 6.8 z-score; with GST-Aq-NF-kB it was 6.78 z-score; in the experiment with GST-Hu-p50 it was 5.45 z-score.
Consider “CCGATTAACATCAGATAACCCCCTGATGTTAATCGGGTCTTGATTCGCTTGACGCTGCTG”, for which the binding signal came to 7.2 z-score with GST-Ap-NF-kB RHD; 5.72 z-score in experiment [1]; 2.43 z-score in the experiment with GST-Co-NF-kB; 6.66 z-score with GST-Dm-Relish; 6.11 z-score with GST-Aq-NF-kB; 5.79 z-score with GST-Hu-p50.
In the case of “CCGATTAACATCACCAAACCCCCTGATGTTAATCGGGTCTTGATTCGCTTGACGCTGCTG”, the binding signal in the experiment with GST-Ap-NF-kB RHD is 6.25 z-score; in experiment [1], 4.31 z-score; with GST-Co-NF-kB, 2.03 z-score; in the experiment with GST-Dm-Relish it was 5.55 z-score; in the experiment with GST-Aq-NF-kB, 4.31 z-score; in the experiment with GST-Hu-p50, 6.3 z-score.
Take “CCGATTAACATCAGGAGACCCCCTGATGTTAATCGGGTCTTGATTCGCTTGACGCTGCTG”: the binding signal with GST-Ap-NF-kB RHD is 5.3 z-score; in experiment [1], 3.64 z-score; with GST-Co-NF-kB, 1.61 z-score; with GST-Dm-Relish it was 5.66 z-score; in the experiment with GST-Aq-NF-kB, 6.55 z-score; with GST-Hu-p50, 4.1 z-score.
Turning to “CCGATTAACATCAAGGAACCCCCTGATGTTAATCGGGTCTTGATTCGCTTGACGCTGCTG”, the binding signal stood at 8.43 z-score with GST-Ap-NF-kB RHD; 5.99 z-score in experiment [1]; 2.03 z-score with GST-Co-NF-kB; 10.4 z-score with GST-Dm-Relish; 6.6 z-score with GST-Aq-NF-kB; 6.57 z-score with GST-Hu-p50.
In the case of “CCGATTAACATCAGGCGTTCCCCTGATGTTAATCGGGTCTTGATTCGCTTGACGCTGCTG”, the binding signal with GST-Ap-NF-kB RHD stood at 5.26 z-score; in experiment [1], 6.01 z-score; with GST-Co-NF-kB it was 3.98 z-score; in the experiment with GST-Dm-Relish, 6.34 z-score; with GST-Aq-NF-kB it was 5.53 z-score; in the experiment with GST-Hu-p50, 4.27 z-score.
As to “CCGATTAACATCAGGGGACTTCATGATGTTAATCGGGTCTTGATTCGCTTGACGCTGCTG”, the binding signal with GST-Ap-NF-kB RHD turned out to be 6.7 z-score; in experiment [1], 5.76 z-score; with GST-Co-NF-kB, 2.35 z-score; in the experiment with GST-Dm-Relish, 6.09 z-score; with GST-Aq-NF-kB, 5.48 z-score; with GST-Hu-p50, 5.72 z-score.
For “CCGATTAACATCAAGGGGGGAACTGATGTTAATCGGGTCTTGATTCGCTTGACGCTGCTG”, the binding signal with GST-Ap-NF-kB RHD worked out at 6.46 z-score; in experiment [1], 5.69 z-score; in the experiment with GST-Co-NF-kB it was 7.52 z-score; with GST-Dm-Relish, 3.7 z-score; with GST-Aq-NF-kB, 5.19 z-score; with GST-Hu-p50, 5.52 z-score.
As to “CCGATTAACATCACAAATACCCCTGATGTTAATCGGGTCTTGATTCGCTTGACGCTGCTG”, the binding signal with GST-Ap-NF-kB RHD was 5.46 z-score; in experiment [1], 4.42 z-score; in the experiment with GST-Co-NF-kB, 4.04 z-score; in the experiment with GST-Dm-Relish it was 3.75 z-score; with GST-Aq-NF-kB, 4.3 z-score; in the experiment with GST-Hu-p50 it was 5.3 z-score.
With “CCGATTAACATCAAACCTTCCCCTGATGTTAATCGGGTCTTGATTCGCTTGACGCTGCTG”, the binding signal with GST-Ap-NF-kB RHD was found to be 4.68 z-score; in experiment [1] it was 5.62 z-score; with GST-Co-NF-kB, 6.54 z-score; with GST-Dm-Relish, 3.12 z-score; with GST-Aq-NF-kB, 4.92 z-score; with GST-Hu-p50, 4.13 z-score.
Turning to “CCGATTAACATCAATAAAATCCCTGATGTTAATCGGGTCTTGATTCGCTTGACGCTGCTG”, the binding signal with GST-Ap-NF-kB RHD came out at 4.23 z-score; in experiment [1], 4.4 z-score; with GST-Co-NF-kB, 2.13 z-score; in the experiment with GST-Dm-Relish it was 6.47 z-score; with GST-Aq-NF-kB it was 4.79 z-score; in the experiment with GST-Hu-p50, 4.24 z-score.
For “CCGATTAACATCAAACCCCCCCTTGATGTTAATCGGGTCTTGATTCGCTTGACGCTGCTG”, the binding signal in the experiment with GST-Ap-NF-kB RHD was determined as 6.49 z-score; in experiment [1], 4.97 z-score; in the experiment with GST-Co-NF-kB it was 4.6 z-score; with GST-Dm-Relish, 7.14 z-score; with GST-Aq-NF-kB, 5.59 z-score; with GST-Hu-p50 it was 5.38 z-score.

The values above are taken from paper PMC5700166.
